Results from PubChem BioAssay AID1868 (National Center for Advancing Translational Sciences (NCATS), 2009).
Out of some 270,000 compounds screened, about 20 (0.007%) were called active. Calls come from the whole dose curve; as a rule, active = well fitted inhibition curve with a large enough effect; inconclusive = small, poorly fitted or top-dose-only effect, or effect the other way; inactive = flat fitted curve, though single readings scatter. The list is a sample of the results.

target: Galactokinase (Homo sapiens) (UniProt P51570); test: qHTS Assay for Inhibitors of Human Galactokinase (GALK); details: Purified GALK, Kinase-Glo residual ATP luminescence; series mostly up to 57.5 µM; activity change, negative = inhibition: at the top concentration
Source text: NIH Molecular Libraries Probe Production Centers Network [MLPCN] NIH Chemical Genomics Center [NCGC] MLPCN Grant: R03 MH085689-01 Assay Submitter (PI): Kent Lai (University of Utah School of Medicine, 50 N Mario Capecchi Drive, Salt Lake City, UT 84132) NCGC Assay Overview: Inherited deficiency of galactose-1-phosphate uridyltransferase (GALT) can result in a potentially lethal disorder called Classic Galactosemia (OMIM 230400). Several lines of evidence indicate that an elevated level of galactose-1-phosphate (gal-1-p), the product of galactokinase (GALK), is a major, if not sole, pathogenic mechanism in patients with classic galactosemia. Therefore, finding inhibitors of GALK is a potential novel therapy for this inherent metabolic disease and is the long term goal of this project. GALK (provided by the assay submitter) was assayed using ATP and D-(+)-Galactose (Sigma-Aldrich cat# G0750) as substrates. Promega Kinase-Glo Plus (cat# V3774) technology was used to detect the residual ATP following kinetic reaction. Briefly, the Kinase-Glo Plus contains Ultra-Glo [2] luciferase and D-luciferin which generates a bioluminescence signal from the remaining ATP.
NCGC Assay Protocol Summary: Three uL/well of ATP-buffer solution (35 uM ATP, 20mM HEPES pH8.0, 5 mM MgCl2, 60 mM NaCl, 1 mM DTT, 0.01% BSA final concentration) was dispensed into 1536-well, assay plates (Greiner, solid white medium-binding plates) with Aurora Discovery BioRAPTR Flying Reagent Dispenser (FRD; Beckton-Dickenson). Compound solution (23 nL) was transferred to the assay plate using the Kalypsys 1536-pin tool. One uL/well GALK-galactose solution (5 nM GALK, 100 uM galactose, 20 mM HEPES pH8.0, 5 mM MgCl2, 60 mM NaCl, 1 mM DTT, 0.01% BSA final concentration) was then added using the FRD yielding a total kinase reaction volume of 4 uL/ well. After 1 hour of room temperature incubation, 4 uL Kinase-Glo Plus reagent was added for a final assay volume of 8 uL/ well. Luminescence was detected with the ViewLux plate reader (Perkin Elmer, Waltham, MA) after 10 min incubation using a 1 sec exposure time and 2x binning.
% is set by controls: 0 for no effect and ±100 for the full control effect.

Galactokinase (Homo sapiens), sequence (P51570 whole entry, looked up): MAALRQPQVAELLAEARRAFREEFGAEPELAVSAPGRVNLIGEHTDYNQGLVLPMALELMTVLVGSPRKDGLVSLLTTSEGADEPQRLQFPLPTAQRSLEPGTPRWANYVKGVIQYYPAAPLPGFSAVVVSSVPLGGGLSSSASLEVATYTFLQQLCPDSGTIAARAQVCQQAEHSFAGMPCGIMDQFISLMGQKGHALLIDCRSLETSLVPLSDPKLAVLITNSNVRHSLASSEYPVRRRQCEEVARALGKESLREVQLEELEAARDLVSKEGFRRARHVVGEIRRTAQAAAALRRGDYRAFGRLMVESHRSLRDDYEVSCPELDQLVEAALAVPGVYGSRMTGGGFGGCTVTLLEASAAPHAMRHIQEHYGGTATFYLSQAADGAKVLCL

Activity change, negative = inhibition, inactive:
Brc1ccccc1CN1CCC(Cc2ccccc2)CC1 -0.837%
CC1CCN(C2=NC(=O)/C(=C/c3ccc(O)cc3)S2)CC1 -3.46%
CC1(C)Cc2c(sc(NC(=O)C(=O)N3CCOCC3)c2C#N)CO1 -2.42%
COc1cc(Cl)ccc1OCc1cc(C(=O)N2CC[C@@H]3CCCC[C@H]3C2)no1 3.62%
CCOc1ccc(CN2CCNC(=O)C2CC(=O)NCCCC2CCCC2)cc1 (configuration not stated) -3.91%
CCOc1ccc(S(=O)(=O)N2CCCC(C(=O)N3CCC(C(N)=O)CC3)C2)cc1Cl (configuration not stated) 6.26%
C=CCOc1ccc(/C=C/C(=O)OCC(=O)NC2CCCCCC2)cc1 0.149%
CN(c1ccccc1)S(=O)(=O)c1ccc(NC(=O)COc2ccccc2)cc1 -2.58%
Oc1cccc(/C=N/Nc2ccc(Cl)nn2)c1O 3.86%
O=C(NCCNc1ccc([N+](=O)[O-])cc1Cl)c1ccccc1F 2.76%
COc1ccc(S(=O)(=O)/N=C2\C=C(NS(=O)(=O)c3ccccc3)C(=O)c3ccccc32)cc1 2.13%
Cn1c(Nc2cccc(Cl)c2)nc2ccccc21 3.7%
CCn1c(=O)c(C(=O)NCc2ccc3c(c2)OCO3)c(O)c2ccccc21 -0.778%
O=C(Nc1ccc(Cl)c(Cl)c1)c1ccccc1NC(=O)C1CC=CCC1C(=O)O (configuration not stated) -1.72%
Cc1cccc(N2CCN(C(=O)CCS(=O)(=O)c3ccc4c(c3)NC(=O)C(C)S4)CC2)c1C (configuration not stated) -0.901%
CC(C)(C)NC(=O)C(c1ccc(Cl)cc1)N(CCO)C(=O)c1snc(C(N)=O)c1N (configuration not stated) 9.43%
O=C(CN1CCCC1)Nc1sc2c(c1C(=O)Nc1ccccc1)CCCC2 0.0885%
O=C(N/N=C/c1cccc(OCc2ccccc2)c1)c1ccc(Br)o1 4.11%
Cc1cc(C)n(CC(O)COc2ccc(C(C)(C)C)cc2)n1 (configuration not stated) 6.25%
COc1ccc(Oc2cn[nH]c2-c2ccc(OC)cc2O)cc1 6.03%
CSc1nnc(NC(=O)c2nc(S(=O)(=O)Cc3ccc(C)cc3)ncc2Cl)s1 -8.93%
Cc1cc(N=Nc2ccc3ccccc3c2)ccc1O -2.63%
Cc1ccc(-c2nc(-c3ccncc3)no2)c(C)c1 0%
CCCNC(=O)CCn1nc(-c2ccccc2)c2ccccc2c1=O 0.567%
COc1ccc(C(=O)/C=C/c2cccnc2)c(OC)c1 0.185%
COc1ccc(S(=O)(=O)N2CCN(C(=O)N(C)C)C2C)cc1 (configuration not stated) -1.94%
CN(C)S(=O)(=O)N1CCC(Oc2cccc(C(=O)NCCCC3CCCC3)c2)CC1 -10.2%
O=C(Nc1ccccc1)c1ccc2c(c1)OCCCO2 3.05%
Cc1[nH]n(C(N)=S)c(=O)c1N=Nc1ccc(Cl)cc1Cl 4.38%
O=C(NC(=S)Nc1ccc(Cl)cc1Cl)C1CC1 2.25%
COc1cccc(CNc2ncc(-c3ccccc3)n2C)c1 -6.73%
CCOc1ccccc1/C=N/Nc1nc2ccccc2o1 -3.29%
COc1ccc(CNc2cc(C)cc(C)c2)cc1OC 3.43%
Cc1ccc(NC(=O)Nc2cccnc2)cc1 4.12%
COc1ccc2cc(C(=O)C3CCCN(C(=O)c4sc(C)nc4C)C3)ccc2c1 (configuration not stated) 7.03%
CC(C)(C)C(=O)Nc1ccc(-c2cn3cccnc3n2)cc1 -0.896%
CC1(C(=O)N/N=C/c2cc3c(cc2Br)OCO3)CC1(Br)Br (configuration not stated) -6.75%
c1ccc(Cc2ccc(OCCn3ccnc3)cc2)cc1 2.93%
CNS(=O)(=O)c1ccc(NC(=O)Nc2ccc3c(c2)OCO3)cc1 2.4%
CC(=O)N(C)c1ccc(NC(=O)Nc2cccc3ccccc23)cc1 4.09%
Cc1nonc1NC(=O)c1oc2ccccc2c1C 4.67%
O=C(NCCCN1CCOCC1)c1ccc2c(c1)N(Cc1cccc(F)c1)C(=O)c1ccccc1S2 -2.22%
CSc1ccccc1OCc1cc(C(=O)N2C[C@H]3CC[C@H]2C3)no1 -3.8%
O=C(CNC(=O)Cc1ccccc1)N=Nc1c(O)[nH]c2ccc(Br)cc12 -8.43%
O=C(O)Cc1ccc(NC(=O)Nc2cccc3ccccc23)cc1 0.889%
COc1ccc(C(=O)NC2=NCCS2)c(OC)c1 -5.52%
CCCOC1CCCN(C(=O)c2cc(COc3cncc(Cl)c3)on2)C1 (configuration not stated) 1.7%
CCc1ccc(C(=O)NC(=S)Nc2ccccc2N2CCOCC2)cc1 -4.65%
Nc1cc(N)nc(SCc2cccc(F)c2)n1 -1.43%
Cc1ccc(NS(=O)(=O)c2ccc3c(c2)n(C)c(=O)c(=O)n3C)c(C)c1 -0.414%
COc1ccc(N(Cc2ccc(N(C)C)cc2)C(=O)c2ccc(S(C)(=O)=O)cc2)cc1 -2.56%
CCCCC(=O)Nc1ccccc1N1CCN(c2ccc(F)cc2)CC1 -6.49%
CC(=O)Nc1ccc(NC(=O)C2CCCN2S(=O)(=O)c2cccc(C(F)(F)F)c2)cc1 (configuration not stated) 1.26%
COc1ccc(-c2noc(CCCC(=O)NC3CCCC3)n2)cc1OC 1.8%
O=C(/C=C/c1ccco1)NC(=S)Nc1ccccc1Br 5.8%
COc1ccc(CCNC(=O)C2CCCN(S(=O)(=O)c3ccc(OC)cc3)C2)cc1 (configuration not stated) 10.8%
Cc1ccnc(NC(=O)CCNS(=O)(=O)c2ccc(C)c(C)c2)c1 -1.07%
O=C(Nc1nnc(C2CC2)s1)c1cc(Cl)sc1Cl -5.34%
COc1ccc(Nc2ncnc3sc(C)cc23)cc1 1.63%
O=C(CN1CCC(NC(=O)C2CC2)CC1)Nc1ccccc1[N+](=O)[O-] -0.918%
Cc1cccc(C(=O)NC(=S)N(C)C2CCCCC2)c1 -5.91%
CN(CCO)c1ccc(/C=N/Nc2nncc3ccccc23)cc1 21.5%
O=C(NCC(=O)N1CCN(c2ccccc2F)CC1)c1cccs1 -7.14%
Cc1ccc2nc(N3C(=O)C(O)=C(C(=O)c4ccco4)C3c3cccc(O)c3)sc2c1 (configuration not stated) -6.84%
C[n+]1cc(-c2ccccc2)oc1-c1ccccc1 -1.02%
Cc1cnc(NC(=O)c2ccc(Cl)nc2)s1 2.83%
C=CCN1CCN(C(=O)CCCc2ccccc2)CC1 3.4%
COc1ccc(N2CCN(S(=O)(=O)c3ccc4c(c3)N(C(C)=O)CCO4)CC2)cc1 -0.739%
O=C(O)CCC(=O)N(Cc1ccccc1)Cc1ccccc1 0%
Cc1noc(C)c1CCC(=O)N1CCCC(CO)(Cc2ccccc2)C1 (configuration not stated) 2.49%
O=C(c1noc2c1CCCC2)N1CCc2ccccc2C1 -2.74%
Cc1cccc(NC(=O)c2ccc3c(=O)n(CC4CCCO4)c(=S)[nH]c3c2)c1 (configuration not stated) 14.2%
